{"source": "PubChem BioAssay AID504651", "about": "(National Center for Advancing Translational Sciences (NCATS), 2011)", "note": "The whole screen tested about 360,000 compounds, of which about 130 (0.036%) were called active. Shown is part of a subset that was picked to be rich in actives. Unmarked numbers belong to inactive results. Rule as the data show it: active = potentiation above about 30%; inactive = the rest.", "data": [{"target": "D(1A) dopamine receptor (Homo sapiens) (UniProt P21728)", "sequence (P21728 whole entry, looked up)": "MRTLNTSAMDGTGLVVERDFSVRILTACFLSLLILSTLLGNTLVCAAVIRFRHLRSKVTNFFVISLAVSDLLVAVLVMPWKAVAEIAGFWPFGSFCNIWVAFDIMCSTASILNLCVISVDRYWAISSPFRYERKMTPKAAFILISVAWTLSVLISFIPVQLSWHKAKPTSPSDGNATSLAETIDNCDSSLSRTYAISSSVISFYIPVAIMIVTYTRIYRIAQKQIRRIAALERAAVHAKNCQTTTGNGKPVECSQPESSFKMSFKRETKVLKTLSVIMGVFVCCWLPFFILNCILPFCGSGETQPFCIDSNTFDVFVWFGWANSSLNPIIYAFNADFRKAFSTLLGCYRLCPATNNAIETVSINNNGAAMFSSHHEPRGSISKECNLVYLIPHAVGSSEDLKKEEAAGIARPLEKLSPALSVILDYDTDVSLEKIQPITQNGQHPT", "assay": "Potentiators of Human D1 Dopamine Receptor: qHTS; also: 0% is about no effect", "conditions": "HEK293 TREx D1 cells, calcium flux, dopamine EC20 potentiation; at 10 µM; stronger effect = higher value", "values": [{"smiles": "COc1ccccc1-c1cc(C(F)(F)F)nc(S(=O)(=O)CCCC(=O)Nc2ccc(F)cc2F)n1", "potentiation": "-0.1%"}, {"smiles": "O=C(NCC12CC3CC(CC(C3)C1)C2)c1cc2nc(-c3ccccc3)cc(C(F)(F)F)n2n1", "potentiation": "0.55%"}, {"smiles": "COC(=O)c1ccc(C2C(C(=O)Nc3ccccc3)=C(C)Nc3nc4ccccc4n32)cc1", "note": "(stereo unspecified)", "potentiation": "-1.75%"}, {"smiles": "N#Cc1nc(Nc2cccc(Cl)c2)nc(NC2CCCC2)n1", "potentiation": "-2.6%"}, {"smiles": "O=C(COc1ccc(Cl)cc1)N(Cc1ccco1)Cc1ccco1", "potentiation": "1.05%"}, {"smiles": "O=C(CNC(=O)c1ccc(Cl)c(C(F)(F)F)c1)OC(C(=O)Nc1cc(C(F)(F)F)ccc1Cl)c1ccccc1", "note": "(stereo unspecified)", "potentiation": "1.3%"}, {"smiles": "O=C(CNC(=O)c1ccc(Cl)cc1Cl)OC(C(=O)Nc1cc(C(F)(F)F)ccc1Cl)c1ccccc1", "note": "(stereo unspecified)", "potentiation": "-4%"}, {"smiles": "Cc1cc(NS(=O)(=O)c2ccc3oc(=O)c4ncn(C)c4c3c2)ccc1Br", "potentiation": "-5.95%"}, {"smiles": "CCOc1ccc(C2C3=C(CCCC3=O)N(CC(=O)O)C3=C2C(=O)CCC3)cc1", "potentiation": "36% (active)"}, {"smiles": "Cc1c(CCNC(=O)c2ccc(C(F)(F)F)cc2)sc2nc(-c3ccc(F)cc3)nn12", "potentiation": "-2.3%"}, {"smiles": "CCN1CCN(c2cc(C)c3cc(NC(=O)c4cc(Cl)ccc4OC)ccc3n2)CC1", "potentiation": "-1.15%"}, {"smiles": "CCOc1ccccc1NC(=O)CSc1ncc(S(=O)(=O)c2ccc(C(C)(C)C)cc2)c(=O)[nH]1", "potentiation": "2.25%"}, {"smiles": "CCOC(=O)c1cccc(NC(=O)c2cc(CN3CCCC3)on2)c1", "potentiation": "-7.25%"}, {"smiles": "Nn1c(SCC(=O)NC2CCCC2)nnc1-c1ccccc1F", "potentiation": "-7.1%"}, {"smiles": "CCCS(=O)(=O)c1ncc(Cl)c(C(=O)Nc2scc(-c3ccccc3)c2C(=O)OCC)n1", "potentiation": "-3.7%"}, {"smiles": "CC1CCC2(CC1)N=C(c1ccccc1)C(=O)N2CC(=O)Nc1ccc(F)c(Cl)c1", "note": "(stereo unspecified)", "potentiation": "-3.15%"}, {"smiles": "Cc1ccc(-c2cc(C(=O)Oc3ccccc3Cl)no2)cc1C", "potentiation": "0.6%"}, {"smiles": "Cc1ccc(S(=O)(=O)N2CCc3cc(C(=O)Nc4ccc(Cl)cc4C)ccc32)cc1", "potentiation": "-2.8%"}, {"smiles": "O=c1n(Cc2cccc(C(F)(F)F)c2)c2ccccc2c2nc(-c3ccccc3)nn12", "potentiation": "0.85%"}, {"smiles": "COc1ccc([N+](=O)[O-])cc1-c1nc2ccccc2nc1-c1ccccc1", "potentiation": "30.4% (active)"}, {"smiles": "CCC(=O)N1CCc2cc(CNS(=O)(=O)c3ccc(Br)s3)ccc21", "potentiation": "-0.5%"}, {"smiles": "Nn1c(SCC(=O)NC(=O)NC2CCCC2)nnc1-c1ccccc1F", "potentiation": "-9.3%"}, {"smiles": "COc1cccc(C(=O)NC2CCN(C#N)CC2)c1", "potentiation": "-6.95%"}, {"smiles": "O=[S+]([O-])(c1ccc(OC(F)(F)F)cc1)N1CCN([S+](=O)([O-])c2ccc3c(c2)OCCO3)CC1", "potentiation": "5.85%"}, {"smiles": "Cc1nc2ccn(Cc3cccs3)c(=O)c2cc1C(=O)NCc1ccc(Cl)cc1", "potentiation": "-6.65%"}, {"smiles": "Cc1c(Cl)cccc1NC(=O)c1noc2c1CCCC2", "potentiation": "2.2%"}, {"smiles": "COc1ccc(C2C3=C(CCCC3=O)N(CC(=O)O)C3=C2C(=O)CCC3)cc1", "potentiation": "1%"}, {"smiles": "Oc1ccc(Cl)cc1C1C=C(c2ccc3c(c2)OCO3)NC(c2ccc(F)c(Br)c2)N1", "note": "(stereo unspecified)", "potentiation": "1.65%"}, {"smiles": "COc1ccc(CCNc2nc(-c3ccc(F)cc3)cc(C(F)(F)F)n2)cc1OC", "potentiation": "3.1%"}, {"smiles": "CCCOc1ccc(NC(=O)CC2C(=O)N(c3ccccc3)C(=O)N2Cc2ccco2)cc1", "note": "(stereo unspecified)", "potentiation": "-2.9%"}, {"smiles": "COc1ccc(S(=O)(=O)Nc2cccc3cccnc23)c(N)c1", "potentiation": "-3.75%"}, {"smiles": "O=S(=O)(c1ccccc1)c1nc(-c2ccc(Cl)cc2Cl)oc1N1CCCCC1", "potentiation": "-2.95%"}, {"smiles": "COCCNC(=O)c1ccc2c(c1)N=C(C)c1cc(C)ccc1S2", "potentiation": "0.1%"}, {"smiles": "Cc1ccc(C(=O)NC2CCN(C#N)CC2)cc1", "potentiation": "-6.15%"}, {"smiles": "O=C(CSc1nccn1Cc1ccc(Cl)cc1)NCc1ccccc1", "potentiation": "0.3%"}, {"smiles": "Cc1ccc(NC(=O)c2ccc(CN3CC(=O)N4CCCCC4C3=O)cc2)c(Cl)c1", "note": "(stereo unspecified)", "potentiation": "1.5%"}, {"smiles": "CCOC(=O)C1CCCN(C(=O)c2ccc3c(c2)sc2nc(-c4ccc(CC)cc4)cn23)C1", "note": "(stereo unspecified)", "potentiation": "-1.95%"}, {"smiles": "CCOc1cccc(CNC(=O)c2ccc(N3CCCC3)c(NC(=O)Nc3ccccc3CC)c2)c1", "potentiation": "-0.4%"}, {"smiles": "CCCCCn1c(=O)[nH]c2cc(C(=O)Nc3cc(C)cc(C)c3)ccc2c1=O", "potentiation": "1.1%"}, {"smiles": "CC1=C(c2ccc(C)c(C)c2)S(=O)(=O)NC1=NCc1ccccc1Cl", "potentiation": "-1.4%"}, {"smiles": "COc1ccc(OC)c(-c2nc(C(N)=O)c3c(n2)n(-c2ccc4c(c2)OCO4)c(=O)n3C)c1", "potentiation": "0.75%"}, {"smiles": "COc1cc2c(cc1OC)C(c1cccc([N+](=O)[O-])c1)=NCC2", "potentiation": "-1.3%"}, {"smiles": "CC(C)(C)OC(=O)N1CCC(c2c(C(=O)N3CCc4ccccc4C3)cnn2-c2ccc(F)cc2)CC1", "potentiation": "-4.3%"}, {"smiles": "COc1ccc(OC)c(NC(=O)CSc2nc3ccccc3nc2N2CCCCC2)c1", "potentiation": "-3.85%"}, {"smiles": "O=C(Cn1cc(SCc2cccc(Cl)c2)c2ccccc21)N1CCCCC1", "potentiation": "-2.05%"}, {"smiles": "CCc1ccc(CN(Cc2ccco2)C(=O)c2ccccc2Cl)cc1", "potentiation": "-2.55%"}, {"smiles": "Cc1c(-c2nc(-c3ccc4c(c3)OCO4)no2)nnn1-c1ccc(Br)cc1F", "potentiation": "-2.8%"}, {"smiles": "CC(NC(=O)c1cc(Sc2ccc(F)cc2F)nc2ccccc12)c1ccccc1", "note": "(stereo unspecified)", "potentiation": "-2.8%"}, {"smiles": "CCOc1ccc(N(Cc2ccccc2)C(=O)c2nc(S(C)(=O)=O)ncc2Cl)cc1", "potentiation": "-0.05%"}, {"smiles": "CN(C)c1ccc(C(=O)NCC(=O)OC(C(=O)Nc2cc(C(F)(F)F)ccc2Cl)c2ccccc2)cc1", "note": "(stereo unspecified)", "potentiation": "-1.25%"}, {"smiles": "Cc1cccc(C)c1-n1ncc(C(=O)NCCCN2CCCCC2)c1C1CCN(C(=O)OC(C)(C)C)CC1", "potentiation": "31.8% (active)"}, {"smiles": "Cc1ccc(CNC(=O)Cn2c(=O)ccc3cc(S(=O)(=O)N4CCCC4)ccc32)cc1", "potentiation": "-0.25%"}, {"smiles": "N#CN1CCC(NC(=O)c2ccc(F)cc2)CC1", "potentiation": "-0.05%"}, {"smiles": "COc1ccc2[nH]c3c(c2c1)CCN(C(=O)CCC1CCCC1)C3c1ccc(F)cc1", "note": "(stereo unspecified)", "potentiation": "-2.5%"}, {"smiles": "CCOc1ccccc1NC(=O)Cn1c(=O)n(-c2cccc(C)c2)c(=O)c2c1c1cc(OC)ccc1n2C", "potentiation": "3.65%"}, {"smiles": "CN(C(=O)c1ccc2c(c1)N(Cc1cccc(Cl)c1)C(=O)c1ccccc1S2=O)C1CCCCC1", "note": "(stereo unspecified)", "potentiation": "0.2%"}, {"smiles": "CCn1c2ccccc2c2nnc(SCC(=O)O)nc21", "potentiation": "-1.3%"}, {"smiles": "Cc1cc(C)c2oc(C(=O)Nc3c(C(=O)Nc4ccccc4)oc4ccccc34)cc(=O)c2c1", "potentiation": "0.8%"}, {"smiles": "CN=C1S/C(=C\\c2ccc(Sc3ccc(Cl)cc3)o2)C(=O)N1C", "potentiation": "5.08%"}, {"smiles": "CCOc1ccc(S(=O)(=O)c2cn(Cc3ccc(OC)cc3)c3ccc(F)cc3c2=O)cc1", "potentiation": "-1.95%"}, {"smiles": "CC(C)c1ccc(NC(=O)Cn2nnc(C(=O)NCCc3ccccc3)c2N)cc1", "potentiation": "-1.7%"}, {"smiles": "CCOC(=O)Cn1c(=O)n(-c2ccccc2OC)c2nc(-c3cccc(F)c3)nc(C(N)=O)c21", "potentiation": "-1.3%"}, {"smiles": "CCN1C(=O)c2ccccc2S(=O)c2ccc(C(=O)NCc3ccc(F)cc3)cc21", "note": "(stereo unspecified)", "potentiation": "3%"}, {"smiles": "Cc1noc(C)c1-c1ccc2ncnc(NCc3ccc(F)c(F)c3)c2c1", "potentiation": "-4.15%"}, {"smiles": "CCc1nn(CC(=O)NCC(C)c2ccccc2)c(=O)c2cc3occc3n12", "note": "(stereo unspecified)", "potentiation": "-5.55%"}, {"smiles": "Cc1ccc(C)c(Cn2c(=O)n(CCC(=O)NCc3ccc4c(c3)OCO4)c(=O)c3sccc32)c1", "potentiation": "0.75%"}, {"smiles": "Cc1ccc(-c2nc(SCc3ccc(Br)cc3)n3[nH]c(=O)cc3n2)cc1", "potentiation": "-0.15%"}, {"smiles": "O=[S+]([O-])(c1ccc2c(c1)OCCO2)N1CCN([S+](=O)([O-])c2c(Cl)cc(Cl)cc2Br)CC1", "potentiation": "-3.2%"}, {"smiles": "COc1cc(-c2cc3n(C)c(C)c(CCC(=O)Nc4ccc(F)cc4)c(=O)n3n2)cc(OC)c1OC", "potentiation": "0.6%"}, {"smiles": "Cc1cc(C)cc(NC(=O)c2cnc3sc(N4CCCC4)nn3c2=O)c1", "potentiation": "-4.45%"}, {"smiles": "Cc1cccc(Cn2c(=O)n(CCC(=O)NCCc3ccc(Cl)cc3)c(=O)c3sccc32)c1", "potentiation": "0.55%"}, {"smiles": "COc1cccc(CNC(=O)c2ccc3c(c2)N(Cc2ccc(C(F)(F)F)cc2)C(=O)c2ccccc2S3)c1OC", "potentiation": "-5.65%"}, {"smiles": "CCOc1cc(C2c3c(-c4ccc(Br)cc4)n[nH]c3C(=O)N2c2ccc(Cl)cc2)ccc1O", "note": "(stereo unspecified)", "potentiation": "1.25%"}, {"smiles": "CCOc1ccccc1NC(=O)COc1ccc(S(=O)(=O)N2CCCC2)cc1", "potentiation": "-4.6%"}, {"smiles": "Cc1ccc(C)c(CNC(=O)c2cc3ccccn3n2)c1", "potentiation": "-6.6%"}, {"smiles": "CN1CCOc2cc(S(=O)(=O)N3CCN(S(=O)(=O)c4c(F)cccc4F)CC3)cnc21", "potentiation": "-1.8%"}, {"smiles": "O=C(Nc1ccc(C(=O)OCc2cc(=O)n3nc(C4CC4)sc3n2)cc1)c1ccc(F)cc1", "potentiation": "-0.15%"}, {"smiles": "Cc1cccc2nc(-c3ccc(Cl)s3)c(Nc3ccc4c(c3)OCCO4)n12", "potentiation": "1.7%"}, {"smiles": "CCN(CC)S(=O)(=O)c1ccc2c(c1)nc(CN(C)C(=O)Nc1ccc(Cl)cc1)n2C", "potentiation": "0.4%"}, {"smiles": "Cc1csc2nc(COC(=O)c3ccccc3NC(=O)c3ccccc3Cl)cc(=O)n12", "potentiation": "1.1%"}, {"smiles": "CCCCC(CC)CNC(=O)C1CCN(S(=O)(=O)c2cccc3nsnc23)CC1", "note": "(stereo unspecified)", "potentiation": "3.8%"}]}]}
